Test results as given in PubChem BioAssay AID894 (National Center for Advancing Translational Sciences (NCATS), 2007).
The whole screen tested about 150,000 compounds, of which about 6,500 (4.3%) were called active. Another 12% or so got no clear call; they are omitted. Only a selection was taken, and actives are over-represented in it overall. Values without a mark were called inactive. The call rests on the fitted dose curve; in most records, active means well fitted inhibition curve with a large enough effect (not every such curve was filed as active); inconclusive means small, poorly fitted or top-dose-only effect, or another doubt; inactive means no such curve, though single readings can be large or run the other way.

Target: 15-hydroxyprostaglandin dehydrogenase [NAD(+)] (Homo sapiens) (UniProt P15428)
Assay: qHTS Assay for Inhibitors of HPGD (15-Hydroxyprostaglandin Dehydrogenase)
Conditions: purified HPGD, NADH fluorescence kinetic, PGE2 substrate; activity change, negative = inhibition: hits give low values
In short: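 20 nM HPGD preincubated 15 min at room temperature with compound in 50 mM Tris-HCl pH 8, 0.01% Tween 20. Started with 1 mM NAD+ and 30 uM prostaglandin E2; NADH fluorescence (360/450 nm) read 5 times over 30-s intervals, last minus first.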
On the % scale 0 is the no-effect control and ±100 the full control effect; potency means the concentration at half of the fitted maximal effect.

15-hydroxyprostaglandin dehydrogenase [NAD(+)] (Homo sapiens), sequence (P15428 whole entry, looked up): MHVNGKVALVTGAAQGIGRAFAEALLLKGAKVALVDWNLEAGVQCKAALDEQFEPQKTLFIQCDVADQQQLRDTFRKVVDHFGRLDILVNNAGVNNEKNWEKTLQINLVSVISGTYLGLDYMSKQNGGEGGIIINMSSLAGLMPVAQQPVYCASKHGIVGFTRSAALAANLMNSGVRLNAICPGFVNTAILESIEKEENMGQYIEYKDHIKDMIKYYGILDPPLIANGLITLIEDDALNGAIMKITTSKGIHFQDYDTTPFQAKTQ

SMILES | activity change, negative = inhibition | Potency
COc1ccc(C(=O)ON=C2c3ccccc3-c3ccccc32)cc1OC | -23.4% | –
Cc1ccc(Cn2ccc(NC(=O)c3cc(C(C)C)on3)n2)cc1 | -19.4% | –
CC(=O)c1c(N2CCOCC2)nc(=S)n(-c2cc(C)ccc2C)c1C | -12.5% | –
CCOC(=O)c1sc(NC(=O)CSc2nnc(-c3ccco3)o2)c(C(=O)OCC)c1C | -18.6% | –
CCCN1CNC(=S)N(CCc2ccccc2)C1 | 1.42% | –
C/C(=N/NS(=O)(=O)c1ccccc1)c1ccc(NC(=O)C(F)(F)F)cc1 | -4.99% | –
CCOC(=O)N1CCN(C(=O)C2CCN(Cc3ccc(OC)cc3OC)CC2)CC1 | -11.3% | –
CCN(C(=O)COC(=O)c1c(NC(C)=O)sc(C)c1C)C1CCS(=O)(=O)C1 (stereo not given) | -23.1% | –
Cc1cc(=O)oc(C)c1C(=O)N1CCCCC1 | -2.92% | –
Cn1ncc(Br)c1C(=O)NCc1cccs1 | – | 15.8 µM (active)
Cc1ccc(SCCC(=O)OCC(=O)Nc2ncc(Cl)cc2Cl)cc1 | -8.54% | –
COc1ccc(OCC(=O)N2CCOCC2)cc1 | 4.8% | –
CC(C)Nc1nnc(SCC(=O)c2c[nH]c3ccccc23)s1 | -16.2% | –
O=C(Nc1nnc(SCc2ccccc2)s1)c1ccco1 | -28% | –
COc1ccccc1C1SCCN1C(=O)c1ccc([N+](=O)[O-])cc1 (stereo not given) | -2.04% | –
O=C(COc1cccc(F)c1)Oc1ccc(C(=O)c2ccccc2)cc1 | – | 7.94 µM (active)
Cc1cc(C)n(C(=O)CCNC(=O)c2ccccc2Cl)n1 | – | 15.8 µM (active)
COCC(C)n1c(C)cc(C(=O)CSc2cc(C)c3ccccc3n2)c1C (stereo not given) | -10.7% | –
Cc1nn(-c2ccccc2)c(-n2cccc2)c1C(=O)O | -6.97% | –
CCOc1cc(-c2noc(CCC(=O)N3CCOCC3)n2)ccc1OC | -8.81% | –
COCCNc1cc(NCCOC)c([N+](=O)[O-])cc1[N+](=O)[O-] | -9.02% | –
CCCCc1cc2c(s1)CCCC/C2=N/O | -24.8% | –
Cc1ccc(CN2CCN(/N=C/c3cccnc3)CC2)c(C)c1 | -0.74% | –
O=C(c1cccc(S(=O)(=O)N2CCOCC2)c1)N1CCOCC1 | -2.21% | –
CCCc1cc(-c2n[nH]c(=S)n2CC)c2ccccc2n1 | -28.5% | –

SMILES | activity change, negative = inhibition | Potency
COc1ccc(N2CCN(c3ccc([N+](=O)[O-])cc3Cl)CC2)cc1 | -1.48% | –
Cc1ccc(S(=O)(=O)N2CCC(N3CCCCCC3)CC2)cc1 | -7.84% | –
CCCNC(=O)c1ccccc1NC(=O)CSCc1ccc(OC)cc1 | -5.31% | –
Cc1ccc2nsnc2c1NC(=O)c1ccccc1[N+](=O)[O-] | -15.8% | –
CC1CCCCC1NC(=O)CSc1nnc(N)s1 (stereo not given) | – | 17.8 µM (active)
COc1cc(NS(=O)(=O)c2ccc(N/C=C(\C=O)c3nc4cc(Cl)ccc4o3)cc2)nc(OC)n1 | – | 14.1 µM (active)
CN(C)C(CNC(=O)c1ccc(S(=O)(=O)NCc2ccco2)cc1)c1ccccc1 (stereo not given) | -10.1% | –
COc1ccccc1-c1cc(C(=O)NCCCn2ccnc2)no1 | -21.8% | –
COc1ccc2c(c1)CCc1c(C(=O)N3CCCC3)noc1-2 | – | 20 µM (active)
CCCc1nnc(NC(=O)CN2C(=O)c3ccccc3S2(=O)=O)s1 | – | 14.1 µM (active)
CCCCC/C=C\C/C=C\CCCCCCCCCC(=O)O | -12.4% | –
Cc1ccc(-c2n[nH]c(=S)n2/N=C/c2cc3c(cc2[N+](=O)[O-])OCO3)cc1 | – | 1.58 µM (active)
COc1ccccc1-c1nnc(NC(=O)c2ccc3ncsc3c2)o1 | -16.3% | –
COc1cc(CN2CC(C)CC(C)C2)cc([N+](=O)[O-])c1O (stereo not given) | -17.1% | –
Cc1cccc(C)c1NC(=O)CSc1ccc([N+](=O)[O-])cn1 | -5.79% | –
CCOc1ccccc1/C=c1\sc2nc(-c3ccco3)nn2c1=O | – | 17.8 µM (active)
Cc1ccc(Cl)cc1N1CCN(C(=O)c2cccc3c(=O)c(C)c(-c4ccccc4)oc23)CC1 | 0.844% | –
Cc1cccc(NC(=O)c2sc3nc4c(c(-c5ccco5)c3c2N)CCC4)c1 | -21.6% | –
C=CCNC(=O)/C(=C\c1cccc([N+](=O)[O-])c1)NC(=O)c1ccccc1 | -14.6% | –
O=C(Oc1ccccc1)c1ccc2nccnc2c1 | -13% | –
COc1ccc(-n2c(C)cc(C(=O)CN3C(=O)NC4(CCc5ccccc54)C3=O)c2C)cc1 (stereo not given) | -8.92% | –
O=[N+]([O-])c1cc(C(F)(F)F)ccc1NN=C1CCCC1 | -7.57% | –
Cc1cc(SCC(=O)NCCN2C(=O)CSC2=O)nc2ccccc12 | -24.5% | –
CCN(CC)C(=O)CSc1nnc(-c2cccc(OC)c2)o1 | -11.1% | –
CCOc1cccc(NC(=O)C2CCCN(S(=O)(=O)c3ccc(OC)cc3)C2)c1 (stereo not given) | -17% | –
